The values that follow come from PubChem BioAssay AID1851 (National Center for Advancing Translational Sciences (NCATS), 2009).

Molecules are shown by their SMILES. The campaign covered roughly 16,000 compounds. About 5,700 (36%) were called active. Not shown: some 24% with an inconclusive outcome. Calls come from the whole dose curve; as a rule, active = well fitted curve in the direction sought with a large enough effect; inconclusive = small, poorly fitted or top-dose-only effect, or effect the other way; inactive = no such curve, though single readings can be large or run the other way. This is one part of the list.

The term AC50 denotes the concentration at which the activity in the assay is half-maximal.
% is set by controls: 0 for no effect and ±100 for the full control effect.

In this test the target is Cytochrome P450 1A2 (Homo sapiens) (UniProt P05177). Nature of the test: Cytochrome panel assay with activity outcomes. Particulars: recombinant CYP, pro-luciferin dealkylation, luminescence, p450-cyp1a2; series mostly up to 57.1 µM.
Sequence of Cytochrome P450 1A2 (Homo sapiens) (P05177 whole entry, looked up): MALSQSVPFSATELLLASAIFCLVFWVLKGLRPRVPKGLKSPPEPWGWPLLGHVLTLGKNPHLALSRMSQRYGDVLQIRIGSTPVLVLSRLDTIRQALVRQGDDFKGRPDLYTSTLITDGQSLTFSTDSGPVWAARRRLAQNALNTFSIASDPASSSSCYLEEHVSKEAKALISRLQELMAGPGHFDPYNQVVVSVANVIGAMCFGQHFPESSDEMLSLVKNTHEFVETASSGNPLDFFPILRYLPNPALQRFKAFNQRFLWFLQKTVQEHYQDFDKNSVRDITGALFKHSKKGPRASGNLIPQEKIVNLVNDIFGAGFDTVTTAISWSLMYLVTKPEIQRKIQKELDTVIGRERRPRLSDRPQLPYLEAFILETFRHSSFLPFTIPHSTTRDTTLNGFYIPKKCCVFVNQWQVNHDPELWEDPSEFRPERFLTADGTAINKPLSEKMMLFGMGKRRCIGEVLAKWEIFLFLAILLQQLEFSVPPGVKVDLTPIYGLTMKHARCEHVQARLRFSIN
For `Nc1ncnc(N(c2ccccc2)C2CCCCC2)c1[N+](=O)[O-]`, the AC50 entry is “inactive”. Same read-out and setting: for `CCC/C=C(\CCC)C(NC(=O)C(C)(C)C)c1ccc(C(=O)OC)cc1` (stereo not drawn) the value was “inactive”. Regarding `C1COC(NC(C2CC2)C2CC2)=N1`, the AC50 entry is “inactive”. With `CN1CCC2(CC1)CCN(C(=O)c1ccncc1)CC2`, the AC50 result was “inactive”. Turning to `Cc1ccc(C(=O)c2cn[nH]c2-c2cc(Cl)ccc2O)cc1`, the AC50 is 14.1 µM (active). Take `O=C(NNS(=O)(=O)c1ccc(Cl)cc1)C1CCN(Cc2ccccc2)CC1`: the AC50 result is “inactive”.

`CCN1CCCCC(=N/O)/C(=N/O)CCCC1`: the activity, negative = inhibition was -9.97% [at 11.4 µM] (inactive). Turning to `CN1CCC(=NNC(=O)CSCc2ccccc2)CC1`, the AC50 is 14.1 µM (active). With `CCOc1c(OC(C)=O)ccc(/C=C/c2ccc3cccc(OC(C)=O)c3n2)c1[N+](=O)[O-]`, the AC50 is 4.47 µM (active). On the same count and under the same terms, the result for `COc1cc([C@@H](O)CO)ccc1OS(=O)(=O)O` reads “inactive”; that for `CC(C)(C)NC(=O)Cn1nnc(-c2ccccc2NC(=O)c2cnccn2)n1`, “inactive”. Same read-out and setting: the result for `O=C(OCc1nnc(-c2ccccc2)o1)c1ccc2c(c1)OCCO2` reads 2.51 µM (active); that for `O=C(/C=C\NCC(=O)c1ccccc1)c1ccccc1`, 5.01 µM (active); that for `CC(=O)C1=C(NC(=O)c2ccc(F)cc2)CC2C1C2(C)C` (stereo not drawn), 0.2 µM (active). For the molecule `COc1ccccc1-c1cc(NCc2cccs2)ncn1`, the AC50 is 1.58 µM (active). In the case of `Cc1cccc2c1Oc1ccccc1[C@@H]2NC(=O)c1ccc([N+](=O)[O-])cc1`, the AC50 is 1 µM (active). Same read-out and setting: the result for `Cc1nc2cnc(N3CCOCC3)nc2n(Cc2cccs2)c1=O` reads 2 µM (active).

On to `C=CCNC(=O)c1csc(-c2ccccc2)n1`, for which the AC50 was 0.631 µM (active). In the case of `CC1CCCC(NC(=O)CCn2c(=O)oc3ccccc32)C1C` (stereo not drawn), the AC50 entry is “inactive”. On to `COc1ccc(S(=O)(=O)N2CCCCCC2)cc1N(C)S(=O)(=O)c1ccc(Cl)cc1`, for which the AC50 result was “inactive”. With `COCCn1c(=O)c(-c2ccc(F)cc2)nc2cncnc21`, the AC50 was 0.501 µM (active).

As to `COc1ccc(Oc2ncc3nc(-c4cc(F)cc(F)c4)c(=O)n(C)c3n2)cc1`, the AC50 is 3.16 µM (active). Still for that read-out and setting: for `Cc1ccc(-n2nnnc2SCC(=O)NNC(=O)c2ccco2)c(C)c1` the value was “inactive”. Consider `CCCCN1C(=O)C(NC(=O)C2CC2)(C(F)(F)F)C2=C1CC(C)(C)CC2=O` (stereo not drawn), for which the AC50 entry was “inactive”. For `CN[C@@H]1[C@H](O[C@H]2[C@@H](O[C@@H]3[C@@H](O)[C@@H](O)[C@@H](N=C(N)N)[C@@H](O)[C@@H]3N=C(N)N)O[C@@H](C)[C@]2(O)CO)O[C@H](CO)[C@@H](O)[C@@H]1O`, the activity, negative = inhibition was -4.23% [at 25.6 µM] (inactive).

Turning to `COc1ccc(N2C(=O)CC(S/C(N)=N/N=C(\C)c3cccs3)C2=O)cc1` (stereo not drawn), the AC50 was 2.51 µM (active). In the case of `CN1CCc2cc(NC(=O)Nc3cccnc3)ccc21`, the AC50 was 0.0794 µM (active). Same read-out and setting: for `CCOC(=O)c1[nH]c2cc(OC)c(OC)cc2c1NC(=O)c1ccc2c(c1)OCO2` the value was 2.24 µM (active). For `COc1ccc(C(=O)N2CCC3(CCN(C)CC3)CC2)cc1`, the AC50 result was “inactive”. Same read-out and setting: for `N#Cc1ccccc1-c1ccc2ncnc(NC3CC3)c2c1` the value was 0.1 µM (active); for `COCCCNC(=O)C1C2C=CC3(CN(Cc4ccc(C)cc4)C(=O)C13)O2` (stereo not drawn), “inactive”. Turning to `CCc1nnc(NC(=O)C2CCN(C(=O)NC3CCCCC3)CC2)s1`, the AC50 entry was “inactive”.

As for `CCCCOc1ccc(C(=O)N/C(=C\c2cccc([N+](=O)[O-])c2)C(=O)OCCC)cc1`, the AC50 result was “inactive”.

For the molecule `CCC(C)(NC(=O)c1ccccn1)C(=O)NC1CCCCC1` (stereo not drawn), the AC50 result was “inactive”. Same read-out and setting: the result for `CC(C)c1cccc2c([Si](C)(C)C)c3c(nc12)-c1cccc(=O)n1C3` reads 15.8 µM (active); that for `CCCCS(=O)(=O)NC1=NCN(Cc2ccco2)CN1`, “inactive”.

On to `Cc1ccccc1CN1CCN(CC(=O)NCCCN2CCN(c3ccc(F)cc3)CC2)C1=O`, for which the AC50 entry is “inactive”. Consider `COc1ccc(COC(=O)N/N=C2/C[C@@H](O)[C@@H](O)[C@@H]3[C@H]4C(=O)N(c5ccc(F)cc5F)C(=O)[C@@H]4CC[C@@H]23)cc1`, for which the activity, negative = inhibition is -3.56% [at 11.4 µM] (inactive).

In the case of `O=C(O)c1nc(-c2ccccc2)[nH]c1C(=O)O`, the AC50 is 1 µM (active). Still for that read-out and setting: for `N#Cc1cccc(-c2nccc(NCc3ccccc3)n2)c1` the value was 0.501 µM (active); for `c1ccc2cc(Sc3ncnc4c3oc3ccccc34)ccc2c1`, 1.58 µM (active). Take `CC(C)/C(=N/[N+](C)(C)C)c1ccccc1`: the activity, negative = inhibition is -16.2% [at 2.29 µM] (inactive). For the molecule `Nc1nc2c(c(=O)[nH]1)N[C@H](CCNc1ccc(C(=O)O)cc1)CN2`, the activity, negative = inhibition was -4.28% [at 11.4 µM] (inactive). As to `COc1ccc(-n2c(-c3cnccn3)n[nH]c2=S)cc1`, the AC50 entry is “inactive”. Regarding `CC(=O)NC(C)C(c1cccs1)N1CCN(c2ccccc2)CC1` (stereo not drawn), the AC50 result was “inactive”. Consider `C[C@]12CC[C@H]3c4ccc(O)cc4CC[C@@H]3[C@H]1C/C(=N/O)[C@H]2O`, for which the activity, negative = inhibition was -12.7% [at 11.4 µM] (inactive).

With `O=C(Nc1ccccc1C(=O)NCC1CCCO1)c1ccc(Cl)cc1Cl` (stereo not drawn), the AC50 was 8.91 µM (active). The same measure, in the same setting: for `O=C(c1cc(C(F)(F)F)cc(C(F)(F)F)c1)N1CCC2(CC1)CN(c1ccncc1)C2` the value was “inactive”. Consider `CC1(CCC#N)N=C(SCCC#N)N(c2ccccc2)C1=O` (stereo not drawn), for which the AC50 result was “inactive”. Still for that read-out and setting: the result for `CNC(=S)N1CCN(c2ccccc2OC)CC1` reads 7.08 µM (active). With `CCOC(=O)N1CCN(c2nc(-c3cccs3)cc(C(F)(F)F)n2)CC1`, the AC50 was 2.82 µM (active). On the same count and under the same terms, the result for `CCCCNC(=O)C(=O)NC(C)CCc1ccccc1` (stereo not drawn) reads 15.8 µM (active); that for `COc1ccc(N(CC(=O)NN=C2CCCC2)S(=O)(=O)c2ccccc2)cc1`, “inactive”; that for `O=C(O)CNC(=O)[C@@H](CS)Cc1ccccc1`, “inactive”. Regarding `c1ccc2c(c1)c1ccccc1n2Cn1c2ccccc2c2ccccc21`, the AC50 is 0.251 µM (active). On to `O=C(Nc1ccc(Cl)cc1)c1cnc(-c2ccccc2)nc1-c1ccccc1`, for which the AC50 was 0.708 µM (active).

For the molecule `Cc1ccc(S(=O)(=O)NCC(=O)N(CC(=O)NCc2ccco2)Cc2cccs2)cc1`, the AC50 result was “inactive”. Regarding `C/C(CCN1CCCCc2nc(C)c(C)cc21)=N\OC[C@@H](C)[C@H](OCc1ccccc1)C(C)C`, the activity, negative = inhibition was -4.06% [at 11.4 µM] (inactive).
